# Inconclusive results are not listed. Entries that show only a call come without a potency. The source made the active and inactive calls. The call rests on the fitted dose curve; in most records, active means well fitted curve in the direction sought with a large enough effect; inconclusive means small, poorly fitted or top-dose-only effect, or another doubt; inactive means no such curve, though single readings can be large; an effect the other way counts as inactive or inconclusive.
# How the values were obtained:
# [1] = biological target: N-terminal Xaa-Pro-Lys N-methyltransferase 1 (Homo sapiens) (UniProt Q9BV86); assay: qHTS Assay for Inhibitors of N-terminal methyltransferase 1 (NTMT1): LOPAC validation of the NTMT1 SAHH-coupled ThioGlo3 Assay (AID 1347143);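 further: SAH from peptide methylation measured as thiol fluorescence via SAHH coupling and ThioGlo3; nearly all actives have a fitted effect of over 70% in size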; further: potency means the concentration at half of the fitted maximal effect
# Sequence of N-terminal Xaa-Pro-Lys N-methyltransferase 1 (Homo sapiens) (Q9BV86 whole entry, looked up): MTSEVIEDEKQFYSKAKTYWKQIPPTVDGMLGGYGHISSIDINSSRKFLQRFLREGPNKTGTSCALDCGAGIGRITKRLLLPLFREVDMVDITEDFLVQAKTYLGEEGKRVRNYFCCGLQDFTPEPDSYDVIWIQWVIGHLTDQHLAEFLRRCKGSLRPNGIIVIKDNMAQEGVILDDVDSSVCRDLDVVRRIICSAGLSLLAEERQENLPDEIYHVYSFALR
# In short: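 Steps: dispense 125nM NTMT1; pin-transfer test compounds at several concentrations, with 1uM RCC1-6 peptide as control; incubate 1 min; start with reagent holding 100uM SAM, 10uM SAHH, 15uM ThioGlo3; read at 0 and 30 min.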
# [2] = tested on: Zika virus NS2B-NS3 protease (unlinked); assay: Optimization of GU AMC qHTS for Zika virus inhibitors: Unlinked NS2B-NS3 protease assay (AID 1347151); further: nearly all actives have a fitted effect of over 80% in size; further: potency means the concentration at half of the fitted maximal effect
# In short: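 Noncovalent complex of NS2B hydrophilic domain and NS3 protease domain, 25 nM final, in 10 mM Tris-HCl pH 8.0, 0.01% Tween 20. AMC fluorescence change over 15 min at room temperature was fitted to a 4-parameter Hill equation.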
# [3] = qHTS of pediatric cancer cell lines to identify multiple opportunities for drug repurposing: Confirmatory screen for MG 63 (6-TG R) cells (AID 1347119); further: nearly all actives have a fitted effect of over 55% in size; further: potency means the concentration at half of the fitted maximal effect
# In short: (§1)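 Viability after 48 h compound treatment at 37C, 500-1,000 cells/well, read as ATP luminescence with CellTiter-Glo. Primary screens used 11-point (MIPE, 0.78 nM-46 µM) or 8-point (NPC, 0.59 nM-46 µM) final concentrations; follow-up screens used 11-point dilutions.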
# [4] = qHTS of pediatric cancer cell lines to identify multiple opportunities for drug repurposing: Confirmatory screen for control Hh wild type fibroblast cells (AID 1347121); further: nearly all actives have a fitted effect of over 70% in size
# In short: as §1
# [5] = qHTS of pediatric cancer cell lines to identify multiple opportunities for drug repurposing: Confirmatory screen for U-2 OS cells (AID 1347122); further: nearly all actives have a fitted effect of over 65% in size; further: potency means the concentration at half of the fitted maximal effect
# In short: as §1
# [6] = qHTS of pediatric cancer cell lines to identify multiple opportunities for drug repurposing: Confirmatory screen for Rh41 cells (AID 1347123);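 further: 48 h compound exposure; nearly all actives have a fitted effect of over 60% in size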; further: potency means the concentration at half of the fitted maximal effect
# In short: as §1
# [7] = qHTS of pediatric cancer cell lines to identify multiple opportunities for drug repurposing: Confirmatory screen for SK-N-SH cells (AID 1347129);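 further: cells exposed to compound for 48 h before viability read; nearly all actives have a fitted effect of over 60% in size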; further: potency means the concentration at half of the fitted maximal effect
# In short: as §1
# [8] = tested on: Zika virus NS2B-NS3 protease; assay: Primary screen GU AMC qHTS for Zika virus inhibitors (AID 1347154); further: nearly all actives have a fitted effect of over 70% in size; further: potency means the concentration at half of the fitted maximal effect
# In short: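 Unlinked Zika NS2B hydrophilic domain–NS3 protease complex at 25 nM in 10 mM Tris-HCl pH 8.0, 0.01% Tween 20, with an AMC peptide substrate. Fluorescence change (340/450 nm) over 15 min at room temperature, normalized to controls, fitted to 4-parameter Hill.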
# [9] = qHTS of pediatric cancer cell lines to identify multiple opportunities for drug repurposing: Confirmatory screen for RD cells (AID 1347124);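 further: cells exposed to compound for 48 h before viability readout; nearly all actives have a fitted effect of over 65% in size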
# In short: as §1
# [10] = qHTS of pediatric cancer cell lines to identify multiple opportunities for drug repurposing: Confirmatory screen for OHS-50 cells (AID 1347128);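 further: potency means the concentration at half of the fitted maximal effect; compound exposure lasted 48 h at 37 degrees C; nearly all actives have a fitted effect of over 55% in size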
# In short: as §1
# [11] = tested on: Zika virus NS2B-NS3 protease (linked construct); assay: Primary screen NINDS Rhodamine qHTS for Zika virus inhibitors (AID 1347160); further: nearly all actives have a fitted effect of over 55% in size
# In short: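 Rhodamine110-peptide cleavage (1.5 µM substrate) by 25 nM linked NS2B-NS3 enzyme at pH 8.0 (Tris, Tween 20), after 15 min RT preincubation with compounds; 15-min fluorescence change normalized to controls and Hill-fitted.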
# [12] = biological target: Furin (Homo sapiens) (UniProt P09958); assay: Furin counterscreen qHTS for Zika virus inhibitors (AID 1347149); further: nearly all actives have a fitted effect of over 70% in size; further: potency means the concentration at half of the fitted maximal effect
# Sequence of Furin (Homo sapiens) (P09958 whole entry, looked up): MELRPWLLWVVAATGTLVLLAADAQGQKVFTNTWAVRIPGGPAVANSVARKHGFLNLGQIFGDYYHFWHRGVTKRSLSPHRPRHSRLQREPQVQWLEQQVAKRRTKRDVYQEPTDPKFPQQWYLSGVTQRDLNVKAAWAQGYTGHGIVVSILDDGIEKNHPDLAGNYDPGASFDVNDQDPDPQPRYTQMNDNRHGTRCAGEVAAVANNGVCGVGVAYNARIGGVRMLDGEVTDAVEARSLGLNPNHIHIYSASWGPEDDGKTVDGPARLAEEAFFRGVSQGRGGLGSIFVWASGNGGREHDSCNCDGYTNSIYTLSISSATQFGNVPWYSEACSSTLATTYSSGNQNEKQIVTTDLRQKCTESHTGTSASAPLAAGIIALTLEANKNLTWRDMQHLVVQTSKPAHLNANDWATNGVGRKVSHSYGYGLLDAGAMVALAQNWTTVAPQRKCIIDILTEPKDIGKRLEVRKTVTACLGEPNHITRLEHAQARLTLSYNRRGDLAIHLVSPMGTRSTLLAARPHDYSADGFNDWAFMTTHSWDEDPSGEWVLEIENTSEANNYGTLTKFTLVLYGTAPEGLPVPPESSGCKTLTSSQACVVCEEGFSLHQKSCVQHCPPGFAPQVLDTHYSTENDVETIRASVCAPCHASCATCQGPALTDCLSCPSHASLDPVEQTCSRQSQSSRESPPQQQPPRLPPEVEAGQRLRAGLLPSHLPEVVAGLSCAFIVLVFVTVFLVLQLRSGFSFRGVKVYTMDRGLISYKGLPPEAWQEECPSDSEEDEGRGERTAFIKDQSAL
# In short: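 Counterscreen measures cleavage of 2 microM BOC-RVRR-AMC, below its ~15 microM Km, by 5 nM full-length human furin at pH 7.0 after a 15-min compound preincubation. Inhibition derives from the 15-min fluorescence increase at 37C.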
# [13] = Confirmatory screen GU Rhodamine qHTS for Zika virus inhibitors qHTS (AID 1347157); further: nearly all actives have a fitted effect of over 70% in size
# In short: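 Buffer 10 mM Tris-HCl pH 8.0, 0.01% Tween 20. Unlinked protease 25 nM; compound preincubation 15 min, RT, protected from light. Substrate Rhod110, 1.5 microM; ~15% conversion in 15 min.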
# [14] = tested on: Zika virus NS2B-NS3 protease (linked construct); assay: Confirmatory screen NINDS AMC qHTS for Zika virus inhibitors (AID 1347152)
# In short: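 Purified NS2B-NS3 protease with NS2B hydrophilic domain linked to NS3 protease domain by flexible linker, 1 nM final in 10 mM Tris-HCl pH 8.0, 0.01% Tween 20. Compounds preincubated 15 min, room temperature; Bz-Nle-KRR-AMC 10 microM (Km 18.3 µM); 15-min fluorescence change, 4-parameter Hill fit.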
# [15] = tested on: Zika virus NS2B-NS3 protease (unlinked complex); assay: Primary screen GU Rhodamine qHTS for Zika virus inhibitors: Unlinked NS2B-NS3 protease assay (AID 1347159); further: nearly all actives have a fitted effect of over 60% in size
# In short: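 Percent inhibition came from the 15-min rise in Rhodamine110 fluorescence (1.5 microM substrate, ~15% conversion), normalized to no-inhibitor and no-enzyme wells and Hill-fitted. Unlinked protease, 25 nM, pH 8.0 Tris buffer; compounds up to 114 microM, 15-min preincubation.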
# [16] = ZIKV-mCherry secondary qHTS for Zika virus inhibitors (AID 1347158); further: top concentration of the series differs between compounds
# In short: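 Percent infection is the share of Hoechst-identified Vero nuclei with mCherry signal above 450 RFU (3 SD over negative controls). Cells were infected with recombinant ZIKV-mCherry at MOI 1 after compound addition and imaged 48–72 h later.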
smiles,measurement,setting,value
COc1ccc2c(c[n+](C)c3c4cc5c(cc4ccc23)OCO5)c1OC,Potency,[1],25.1 µM (active)
same,Potency,[2],29.9 µM (active)
COC1=CC(C)=C[C@@H](C)[C@@H](O)[C@@H](C)CC(C)=CC=C[C@H](OC)[C@H]([C@@H](C)[C@@H](O)[C@H](C)[C@@]2(O)C[C@@H](O)[C@H](C)[C@@H](C(C)C)O2)OC1=O,Potency,[3],inactive
same,Potency,[4],inactive
same,Potency,[5],inactive
same,Potency,[6],inactive
same,Potency,[7],inactive
same,Potency,[8],inactive
CCCN(CCC)[C@@H]1CCc2ccc(O)cc2C1,Potency,[1],inactive
same,Potency,[2],inactive
CC1=NN=C(c2ccc(N)cc2)c2cc3c(cc2C1)OCO3,Potency,[1],56.2 µM (active)
CCCN1CCC[C@H](c2cccc(O)c2)C1,Potency,[1],inactive
same,Potency,[2],inactive
C/C=C(/C)C(=O)O[C@H]1C(C)=C2[C@H]([C@@H]1OC(=O)CCCCCCC)[C@@](C)(OC(C)=O)C[C@H](OC(=O)CCC)[C@@]1(O)[C@H]2OC(=O)[C@@]1(C)O,Potency,[1],inactive
C[C@]12N[C@H](Cc3ccccc31)c1ccccc12,Potency,[1],inactive
same,Potency,[2],inactive
O=C(Cc1ccc(Cl)c(Cl)c1)N1CCCCC1CN1CCCC1 (stereo unspecified),Potency,[1],inactive
same,Potency,[2],inactive
same,Potency,[8],inactive
C[C@]12CCC3C(CC[C@H]4C[C@H](O)CC[C@]34C)C1CC[C@@H]2C(=O)CO (stereo partly specified),Potency,[1],inactive
same,Potency,[2],inactive
CS(=N)(=O)CC[C@H](N)C(=O)O (stereo partly specified),Potency,[1],inactive
same,Potency,[2],inactive
C[C@@H]1O[C@H](C[N+](C)(C)C)C[C@H]1O,Potency,[1],inactive
same,Potency,[2],inactive
C[N+]1(C)C2CCC1CC(OC(=O)C(CO)c1ccccc1)C2 (stereo unspecified),Potency,[1],inactive
same,Potency,[2],inactive
CC(=O)[C@H]1CCC2C3CC[C@H]4C[C@H](O)CC[C@]4(C)C3CC[C@@]21C (stereo partly specified),Potency,[1],inactive
same,Potency,[2],inactive
CO[C@H]1CCC(O[C@H]2C[C@H]([C@]3(C)CC[C@]4(C[C@H](O)[C@@H](C)[C@@H]([C@@H](C)C=C(C)C(=O)[C@H](C)C[C@H](C)C(=O)O)O4)O3)O[C@]3(O[C@@H]([C@H]4O[C@@](O)(CO)[C@H](C)C[C@H]4C)C[C@H]3C)[C@H]2C)O[C@H]1C (stereo partly specified),Potency,[3],2.08 µM (active)
same,Potency,[5],5.22 µM (active)
same,Potency,[6],1.47 µM (active)
same,Potency,[9],inactive
same,Potency,[10],2.61 µM (active)
same,Potency,[7],5.26 µM (active)
same,Potency,[8],inactive
O=C(O)[C@@H]1CCN1,Potency,[1],inactive
same,Potency,[2],inactive
COC(=O)[C@@H](N)CCCN=C(N)N[N+](=O)[O-],Potency,[1],inactive
same,Potency,[2],inactive
same,Potency,[8],inactive
NCCc1c[nH]c2ccc(O)cc12,Potency,[2],inactive
same,Potency,[8],inactive
same,Potency,[11],inactive
CCOC(=O)c1cncn1[C@H](C)c1ccccc1,Potency,[8],inactive
CCC(=O)O[C@@H]1C=C2CCC3C(CCC4(C)C3CC[C@@H]4OC(=O)CC)C2CC1 (stereo partly specified),Potency,[8],inactive
CCCN1CCO[C@@H]2c3cc(O)ccc3OC[C@H]21,Potency,[2],inactive
same,Potency,[8],inactive
Cc1cc(O)ccc1Cl,Potency,[8],inactive
O=C1CCCN1CC#CCN1CCCC1,Potency,[1],inactive
same,Potency,[2],inactive
same,Potency,[8],inactive
Clc1cnc(Oc2ccc(Oc3ncc(Cl)cc3Cl)cc2)c(Cl)c1,Potency,[1],inactive
same,Potency,[2],inactive
same,Potency,[8],inactive
Nc1c(Cl)c(Cl)c(Cl)c(Cl)c1Cl,Potency,[12],inactive
same,Potency,[8],inactive
same,Potency,[13],inactive
CN[C@@H](C)[C@H](O)c1ccccc1,Potency,[8],inactive
CNCCc1ccc(O)c(O)c1,Potency,[2],inactive
c1ccc2sc(C3(N4CCCCC4)CCCCC3)cc2c1,Potency,[1],inactive
same,Potency,[2],inactive
same,Potency,[8],inactive
Nc1ccc(Cl)cc1N,Potency,[8],inactive
CC(Cc1ccc(O)cc1)NCC(O)c1cc(O)cc(O)c1 (stereo unspecified),Potency,[2],inactive
same,Potency,[8],inactive
CNCCc1c[nH]c2ccc(O)cc12,Potency,[2],inactive
COc1ccc(C(c2ccc(OC)cc2)C(Cl)(Cl)Cl)cc1,Potency,[8],inactive
CC(=O)N(C)c1cccc(-c2ccnc3c(C(=O)c4cccs4)cnn23)c1,Potency,[12],24.1 µM (active)
same,Potency,[14],24.1 µM (active)
same,Potency,[8],21.5 µM (active)
same,Potency,[15],inactive
same,Potency,[11],inactive
COc1ccc(CC2NCCc3cc(OC)c(OC)cc32)cc1OC (stereo unspecified),Potency,[8],inactive
C[C@@H](N)Cc1cnc[nH]1,Potency,[1],inactive
same,Potency,[2],inactive
same,Potency,[8],inactive
Oc1ccc2c3c1O[C@H]1c4[nH]c5c(c4C[C@@]4(O)[C@@H](C2)N(CC2CC2)CC[C@]314)C[C@@]1(O)[C@H]2Cc3ccc(O)c4c3[C@@]1(CCN2CC1CC1)[C@H]5O4,Potency,[2],inactive
NCCc1c[nH]c2ccccc12,Potency,[1],inactive
same,Potency,[2],inactive
same,Potency,[8],inactive
same,Potency,[11],inactive
O=C(O)c1cc(Oc2ccc(C(F)(F)F)cc2Cl)ccc1[N+](=O)[O-],Potency,[12],inactive
same,Potency,[8],inactive
same,outcome,[16],inactive
CN[C@@H]1C[C@@H](c2ccc(Cl)c(Cl)c2)c2ccccc21,Potency,[2],inactive
C[C@]12COC(=O)C[C@@H]1CC[C@@H]1[C@H]2CC[C@@]2(C)[C@H]1CC[C@]2(C)O,Potency,[8],inactive
CC(=O)NCCc1c[nH]c2ccccc12,Potency,[1],inactive
same,Potency,[2],inactive
same,Potency,[8],inactive
same,Potency,[15],inactive
same,Potency,[11],inactive
Nc1ccc(Cl)cc1,Potency,[8],inactive
CC(=O)OCC1=C(C(=O)O)N2C(=O)[C@@H](N)[C@@H]2SC1,Potency,[8],inactive
C[N+](C)(C)CC(=O)O,Potency,[2],inactive
NC1CC1c1ccccc1 (stereo unspecified),Potency,[1],inactive
same,Potency,[2],inactive
same,Potency,[8],inactive
OCCCBr,Potency,[8],inactive
c1ccc(CCCN2CCN(CCOC(c3ccccc3)c3ccccc3)CC2)cc1,Potency,[2],inactive
same,Potency,[8],inactive
C=C1C[C@H]2[C@H]3CCC(=O)[C@@]3(C)CC[C@@H]2[C@@]2(C)C=CC(=O)C=C12,Potency,[8],inactive
Cc1nccc2c1[nH]c1ccccc12,Potency,[1],79.4 µM (active)
same,Potency,[2],26.7 µM (active)
same,Potency,[8],26.7 µM (active)
N=c1c2c(-c3ccccc3)c(-c3ccccc3)n(Cc3ccccc3)c2ncn1C1CCC(O)CC1 (stereo unspecified),Potency,[8],inactive
CC[C@@H](C(N)=O)N1CCCC1=O,Potency,[1],inactive
same,Potency,[2],inactive
same,Potency,[8],inactive
Cc1c(C(=O)c2cccc3ccccc23)c2cccc3c2n1[C@H](CN1CCOCC1)CO3,Potency,[8],inactive
CC1(C)CC/C(=C/c2ccc(Cl)cc2)C1(O)Cn1cncn1 (stereo unspecified),Potency,[8],inactive
S=C(NC1CCCCC1)N1CCC(c2cnc[nH]2)CC1,Potency,[1],inactive
same,Potency,[2],inactive
same,Potency,[15],inactive
same,Potency,[11],inactive
CN(C)[C@@H]1C(=O)C(C(N)=O)=C(O)[C@@]2(O)C(=O)C3=C(O)c4c(O)cccc4[C@@](C)(O)[C@H]3[C@H](O)[C@@H]12,outcome,[16],inactive

# Source: PubChem BioAssay (NCATS)
